Results as given in PubChem BioAssay (EPA / NIEHS).
The source made the active and inactive calls. How the source made its calls: active means hit-call score of the fitted dose curve at least 0.9, where 1 is the maximum; inactive means score below 0.9.

Read-out: Cyclin Dependent Kinase Inhibitor 1A (CDKN1A), CDKN1A (gene 1026)
Assay: LTEA_HepaRG_CDKN1A: Life Technologies and Expression Analysis (LTEA) Assay for Cyclin Dependent Kinase Inhibitor 1A (CDKN1A) using HepaRG (AID 2283450)
Details: mRNA level, 48 h; actives raise or lower the signal
Summary of the method: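 HepaRG, 48 h dosing, 8-pt half-log series from 100 uM top, 0.5% DMSO vehicle, duplicates. Readout: TaqMan qRT-PCR of CDKN1A transcript, housekeeping-normalized (ACTB, GAPDH, POLR2A). Up/down curve fit relative to DMSO.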

Row | Structure (SMILES) | outcome | AC50
1 | CNC(=O)Oc1cccc2c1OC(C)(C)C2 | inactive | –
2 | CCCCCOC(=O)c1ccccc1C(=O)OCCCCC | inactive | –
3 | CC(C)N(Cc1ccccc1)C(=O)C(C)(C)C | inactive | –
4 | CC(C)(O)c1cnn2c(-c3ccc(F)c(-c4c(F)cccc4C#N)c3)cnc2n1 | inactive | –
5 | Nc1ccc(Oc2ccc(N)cc2)cc1 | inactive | –
6 | Cc1cc(N=Nc2ccccc2C)ccc1N | – | 3.36 µM (active)
7 | O=C(Nc1ccccc1)c1ccccc1I | inactive | –
8 | CCCCCCCCCCCCCN1CC(C)OC(C)C1 (stereo not given) | inactive | –
9 | CCC(C)c1ccc(O)cc1 (stereo not given) | inactive | –
10 | c1ccc(NNc2ccccc2)cc1 | inactive | –
11 | Cc1ccc(N)c(N)c1 | inactive | –
12 | O=C(Oc1ccc(Br)cc1)N1CCN2CCC1CC2 | inactive | –
13 | Nc1ccc(Cc2ccc(N)cc2)cc1 | inactive | –
14 | Cc1ccc(N=C=O)cc1N=C=O | – | 72.2 µM (active)

Read-out: Cyclin D1 (CCND1), CCND1 (gene 595)
Assay: LTEA_HepaRG_CCND1: Life Technologies and Expression Analysis (LTEA) Assay for Cyclin D1 (CCND1) using HepaRG (AID 2283451);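 on AC50: differentiated human HepaRG liver cells in serum-free induction medium; TaqMan qRT-PCR transcript level normalised to ACTB GAPDH and POLR2A housekeeping genes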
Details: mRNA level, 48 h; actives raise or lower the signal
Summary of the method: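 qRT-PCR (Fluidigm 96.96 array) read-out of transcript level, housekeeping-normalized (ACTB/GAPDH/POLR2A). HepaRG cells, 48 h chemical exposure, 8-point half-log series from 100 uM, 0.5% DMSO vehicle; gain or loss relative to DMSO baseline.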

Row | Structure (SMILES) | outcome | AC50
15 | CNC(=O)Oc1cccc2c1OC(C)(C)C2 | inactive | –
16 | CCCCCOC(=O)c1ccccc1C(=O)OCCCCC | inactive | –
17 | CC(C)N(Cc1ccccc1)C(=O)C(C)(C)C | inactive | –
18 | COP(=S)(OC)SCN1C(=O)c2ccccc2C1=O | inactive | –
19 | CC(C)(O)c1cnn2c(-c3ccc(F)c(-c4c(F)cccc4C#N)c3)cnc2n1 | inactive | –
20 | Nc1ccc(Oc2ccc(N)cc2)cc1 | inactive | –
21 | Nc1ccc(Cl)cc1N | inactive | –
22 | Oc1ccc2ccc3cccc4ccc1c2c34 | inactive | –
23 | Cn1cc(-c2ccccc2)c(=O)c(-c2cccc(C(F)(F)F)c2)c1 | inactive | –
24 | Cc1cc(N=Nc2ccccc2C)ccc1N | – | 39.2 µM (active)
25 | C[C@]12C=CC3=C4CCC(=O)C=C4CC[C@H]3[C@@H]1CC[C@@H]2O | inactive | –
26 | O=C(Nc1ccccc1)c1ccccc1I | – | 22 µM (active)
27 | CC(C)(C)C(O)(CCc1ccc(Cl)cc1)Cn1cncn1 (stereo not given) | inactive | –
28 | CCOc1cccc(C2(N3CCN(c4ccccc4)CC3)CCC(C)CC2)c1 (stereo not given) | inactive | –
29 | CCCCCCCCCCCCCN1CC(C)OC(C)C1 (stereo not given) | inactive | –
30 | CCC(C)c1ccc(O)cc1 (stereo not given) | inactive | –
31 | N#CC(Br)(Br)C(N)=O | inactive | –
32 | c1ccc(NNc2ccccc2)cc1 | inactive | –
33 | Nc1ccc(N=Nc2ccccc2)cc1 | – | 28.8 µM (active)
34 | Cc1ccc(N)c(N)c1 | inactive | –
35 | O=P(OCCCl)(OCCCl)OCCCl | inactive | –
36 | O=C(Oc1ccc(Br)cc1)N1CCN2CCC1CC2 | inactive | –
37 | Nc1ccc(Cc2ccc(N)cc2)cc1 | inactive | –
38 | Cc1ccc(N=C=O)cc1N=C=O | inactive | –
39 | Cc1cccc(N)c1N | – | 50 µM (active)
40 | [As]#[In] | inactive | –
41 | O=[N+]([O-])c1ccc(Oc2ccc(Cl)cc2Cl)cc1 | inactive | –

Read-out: catalase (CAT), CAT (gene 847)
Assay: LTEA_HepaRG_CAT: Life Technologies and Expression Analysis (LTEA) Assay for catalase (CAT) using HepaRG (AID 2283452)
Details: mRNA level, 48 h; actives raise or lower the signal
Summary of the method: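 HepaRG cells in serum-free induction medium, 0.5% DMSO vehicle, exposed 48 h in duplicate over 8 half-log concentrations from 100 uM. CAT mRNA measured by qRT-PCR, normalized to ACTB, GAPDH, POLR2A; bidirectional fit versus DMSO.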

Row | Structure (SMILES) | outcome | AC50
42 | CNC(=O)Oc1cccc2c1OC(C)(C)C2 | inactive | –
43 | CCCCCOC(=O)c1ccccc1C(=O)OCCCCC | inactive | –
44 | CC(C)N(Cc1ccccc1)C(=O)C(C)(C)C | inactive | –
45 | COP(=S)(OC)SCN1C(=O)c2ccccc2C1=O | inactive | –
46 | CC(C)(O)c1cnn2c(-c3ccc(F)c(-c4c(F)cccc4C#N)c3)cnc2n1 | inactive | –
47 | Nc1ccc(Oc2ccc(N)cc2)cc1 | inactive | –
48 | Nc1ccc(Cl)cc1N | – | 18.7 µM (active)
49 | Oc1ccc2ccc3cccc4ccc1c2c34 | inactive | –
50 | Cn1cc(-c2ccccc2)c(=O)c(-c2cccc(C(F)(F)F)c2)c1 | inactive | –
51 | Cc1cc(N=Nc2ccccc2C)ccc1N | – | 3.32 µM (active)
52 | C[C@]12C=CC3=C4CCC(=O)C=C4CC[C@H]3[C@@H]1CC[C@@H]2O | – | 50 µM (active)
53 | O=C(Nc1ccccc1)c1ccccc1I | inactive | –
54 | CC(C)(C)C(O)(CCc1ccc(Cl)cc1)Cn1cncn1 (stereo not given) | inactive | –
55 | CCOc1cccc(C2(N3CCN(c4ccccc4)CC3)CCC(C)CC2)c1 (stereo not given) | inactive | –
56 | CCCCCCCCCCCCCN1CC(C)OC(C)C1 (stereo not given) | inactive | –
57 | CCC(C)c1ccc(O)cc1 (stereo not given) | inactive | –
58 | N#CC(Br)(Br)C(N)=O | inactive | –
59 | c1ccc(NNc2ccccc2)cc1 | inactive | –
60 | Nc1ccc(N=Nc2ccccc2)cc1 | – | 14.9 µM (active)
61 | Cc1ccc(N)c(N)c1 | inactive | –
62 | O=P(OCCCl)(OCCCl)OCCCl | inactive | –
63 | O=C(Oc1ccc(Br)cc1)N1CCN2CCC1CC2 | inactive | –
64 | Nc1ccc(Cc2ccc(N)cc2)cc1 | inactive | –
65 | Cc1ccc(N=C=O)cc1N=C=O | – | 19.7 µM (active)
66 | Cc1cccc(N)c1N | – | 50 µM (active)
67 | [As]#[In] | inactive | –
68 | O=[N+]([O-])c1ccc(Oc2ccc(Cl)cc2Cl)cc1 | inactive | –

Read-out: flavin-containing dimethylaniline monooxygenases 3 (FMO3), FMO3 (gene 2328)
Assay: LTEA_HepaRG_FMO3: Life Technologies and Expression Analysis (LTEA) Assay for flavin-containing dimethylaniline monooxygenases 3 (FMO3) using HepaRG (AID 2283453);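 on AC50: differentiated human HepaRG liver cells in serum-free induction medium; FMO3 transcript by TaqMan qRT-PCR normalized to ACTB GAPDH and POLR2A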
Details: mRNA level, 48 h; actives raise or lower the signal
Summary of the method: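 Eight-point concentration-response in serum-free HepaRG cultures (top 100 uM, 0.5% DMSO, 48 h). Read-out: FMO3 mRNA level normalized to three endogenous control genes, fitted bidirectionally versus vehicle.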

Row | Structure (SMILES) | outcome | AC50
69 | CNC(=O)Oc1cccc2c1OC(C)(C)C2 | inactive | –
70 | CCCCCOC(=O)c1ccccc1C(=O)OCCCCC | inactive | –
71 | CC(C)N(Cc1ccccc1)C(=O)C(C)(C)C | inactive | –
72 | COP(=S)(OC)SCN1C(=O)c2ccccc2C1=O | inactive | –
73 | CC(C)(O)c1cnn2c(-c3ccc(F)c(-c4c(F)cccc4C#N)c3)cnc2n1 | inactive | –
74 | Nc1ccc(Oc2ccc(N)cc2)cc1 | inactive | –
75 | Nc1ccc(Cl)cc1N | – | 23.1 µM (active)
76 | Oc1ccc2ccc3cccc4ccc1c2c34 | inactive | –
77 | Cn1cc(-c2ccccc2)c(=O)c(-c2cccc(C(F)(F)F)c2)c1 | inactive | –
78 | Cc1cc(N=Nc2ccccc2C)ccc1N | – | 4.86 µM (active)
79 | C[C@]12C=CC3=C4CCC(=O)C=C4CC[C@H]3[C@@H]1CC[C@@H]2O | – | 20.3 µM (active)
80 | O=C(Nc1ccccc1)c1ccccc1I | – | 50 µM (active)
81 | CC(C)(C)C(O)(CCc1ccc(Cl)cc1)Cn1cncn1 (stereo not given) | – | 76.7 µM (active)
82 | CCOc1cccc(C2(N3CCN(c4ccccc4)CC3)CCC(C)CC2)c1 (stereo not given) | inactive | –
83 | CCCCCCCCCCCCCN1CC(C)OC(C)C1 (stereo not given) | inactive | –
84 | CCC(C)c1ccc(O)cc1 (stereo not given) | inactive | –
85 | N#CC(Br)(Br)C(N)=O | inactive | –
86 | c1ccc(NNc2ccccc2)cc1 | inactive | –
87 | Nc1ccc(N=Nc2ccccc2)cc1 | – | 19.1 µM (active)
88 | Cc1ccc(N)c(N)c1 | inactive | –
89 | O=P(OCCCl)(OCCCl)OCCCl | inactive | –
90 | O=C(Oc1ccc(Br)cc1)N1CCN2CCC1CC2 | inactive | –
91 | Nc1ccc(Cc2ccc(N)cc2)cc1 | inactive | –
92 | Cc1ccc(N=C=O)cc1N=C=O | – | 31.2 µM (active)
93 | Cc1cccc(N)c1N | – | 61.7 µM (active)
94 | [As]#[In] | inactive | –
95 | O=[N+]([O-])c1ccc(Oc2ccc(Cl)cc2Cl)cc1 | – | 50 µM (active)
